A selection: hits, their analogues and other compounds. The true share with any hit is near 0.38%.
Rac1 mut GTP – alters GTP binding to activated mutant human Rac1; GST-Rac1 activated beads, fluorescent GTP binding, flow cytometry; actives lie on both sides; 100% means binding = to untreated wells; percent activity (GTP binding), % at 10 µM; hit rate 0.11% among 190,000; AID 764;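 active means GTP binding at least 20 percentage points away from the 100% baseline, in either direction, so actives lie on both sides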
Cdc42 wt – changes GTP binding to wildtype human Cdc42; AID 761; GST-Cdc42 beads, Bodipy-GTP binding, flow cytometry; actives lie on both sides; hit rate 0.2% among 190,000; percent activity (GTP binding), % at 10 µM;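 active means percent activity GTP binding at least 20 points away from the 100% baseline, either down as inhibitor or up as activator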;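 further: median bead fluorescence of bound Bodipy-FL-GTP at 100 nM; 0% = excess unlabeled GTP control and 100% = no compound control; below 100% means less GTP binding so inhibitor and above means activator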
Target sequence (P60953 whole entry, looked up): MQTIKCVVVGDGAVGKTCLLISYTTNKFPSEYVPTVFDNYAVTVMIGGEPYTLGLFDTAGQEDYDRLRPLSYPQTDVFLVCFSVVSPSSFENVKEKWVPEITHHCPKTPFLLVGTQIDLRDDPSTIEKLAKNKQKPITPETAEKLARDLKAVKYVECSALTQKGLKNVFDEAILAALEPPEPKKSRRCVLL
HRas wt GTP – human HRas wildtype GTP binding, change in either direction | P01112 | hit rate 0.14% among 190,000 | AID 759 | GST-Ras wt beads, Bodipy-FL-GTP binding, flow cytometry; actives lie on both sides | GTP binding activity, % at 10 µM;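 active means GTP binding activity at least 20% away from the 100% baseline, either lowered as inhibitor or raised as activator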;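 further: 0% = unlabeled GTP competition control and 100% = no-compound control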
Target sequence (P01112 whole entry, looked up): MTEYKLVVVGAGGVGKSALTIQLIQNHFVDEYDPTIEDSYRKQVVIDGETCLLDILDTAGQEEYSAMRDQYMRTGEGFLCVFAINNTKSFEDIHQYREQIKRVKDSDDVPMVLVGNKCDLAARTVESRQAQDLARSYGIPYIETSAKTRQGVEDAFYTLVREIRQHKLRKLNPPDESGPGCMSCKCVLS
Rab2 wt GTP – changes GTP binding to wildtype dog Rab2A, up or down; hit rate 0.19% among 190,000; P61105; GST-Rab2 wt beads, Bodipy-GTP binding, flow cytometry; GTP binding activity, % at 10 µM;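 active means GTP binding activity at least 20 points away from 100%, either lowered or raised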;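 further: 0% = beads with excess unlabeled GTP and 100% = no-compound control corrected for plate trend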
Rab7 wt GTP bind – dog Rab7 wildtype GTP binding, inhibitors and activators | GST-Rab7 beads, fluorescent GTP binding, flow cytometry; actives lie on both sides; untreated = 100%, excess cold GTP = 0% | GTP binding activity (percent of control), % at 10 µM | hit rate 0.055% among 190,000 | AID 758;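 active means fluorescent GTP binding to Rab7 beads changed by at least 20 points from the 100% baseline, either direction, mostly lower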;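 further: median green fluorescence of bound Bodipy-FL-GTP per Rab7 bead population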
Rac1 wt modul – human Rac1 wildtype GTP binding, inhibitors and activators; P63000; GST-Rac1 beads, fluorescent GTP binding, flow cytometry; actives lie on both sides; 0 = cold GTP competed, 100 = untreated; GTP binding activity (% of control), % at 10 µM; hit rate 0.27% among 190,000;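 active means GTP binding activity at least 20 points away from the 100% control level, either lower or higher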
Active calls of the source: *; [ ] = remark or other dose.

SMILES	Rac1 mut GTP	Cdc42 wt	HRas wt GTP	Rab2 wt GTP	Rab7 wt GTP bind	Rac1 wt modul
CCOC(=O)Cc1csc(NC(=O)c2ccc(S(=O)(=O)N3CCCC3)cc2)n1	101	104	103	100	101	104
Cc1ccccc1-c1nnc(NC(=O)c2ccc(N3C(=O)CCC3=O)cc2)s1	104	109	106	106	104	130*[activator]
Cc1cc(Cl)ccc1OCC(=O)OCC(=O)Nc1ccc(F)c([N+](=O)[O-])c1	91	77*	74*	64*	89	97
CN(C)S(=O)(=O)c1ccc(C(=O)NNc2nc(-c3ccccc3)c3cc(Br)ccc3n2)cc1	88	85	83	82	90	78*
Cc1cccc(C)c1OCCNC(=O)C(=O)NCc1ccco1	96	98	98	95	98	99
CN1CCN(S(=O)(=O)c2cccc(C(=O)Nc3sc4c(c3C(N)=O)CCCC4)c2)CC1	87	79*	80	77*	85	72*
COc1ccc2nc(C)cc(SCC(=O)N/N=C/c3cccc4ccccc34)c2c1	97	98	98	98	97	98
COc1cc2[nH]c(=S)nc(NCCc3ccc(C)cc3)c2cc1OC	65*	45*	54*	49*	69*	49*
COc1ccccc1-c1nnc(SCC(=O)NCc2cccs2)n1N	94	93	96	97	104	94
COc1ccc(-n2c(=O)[nH]c3c(C(N)=O)nc(C4CCCCC4)nc32)cc1	98	100	98	99	101	102
c1ccc(-c2csc3ncnc(NCCCN4CCOCC4)c23)cc1	97	94	97	97	105	98
CCC(/C=C1\Sc2ccc(OC)cc2N1CCO)=C\c1sc2ccc(OC)cc2[n+]1CCO	89	82	78*	80	90	87
S=c1[nH]nc(-c2ccco2)n1-c1ccc(Cl)cc1	78*	82	81	82	82	82
Cc1c(Cl)sn(-c2ccc(Cl)cc2)c1=O	95	92	95	104	105	102
O=C(/C=C/c1cccc(Oc2ccccc2)c1)N1CCOCC1	96	96	98	100	103	98
COc1ccc(CN2C(=O)/C(=C/c3ccc(-c4ccc(Cl)c(C(=O)O)c4)o3)SC2=S)cc1	76*	75*	73*	79*	84	76*
c1ccc(Cn2c(NCc3ccncc3)nc3ccccc32)cc1	97	97	100	95	97	100
CCCS(=O)(=O)N1CCN(Cc2ccc3c(c2)c2ccccc2n3CC)CC1	103	103	102	100	101	105
CNC(=S)N1CCN(C(=O)c2ccco2)CC1	99	98	100	99	102	104
COc1ccc(CCNc2nc(=S)[nH]c3cc(OC)c(OC)cc23)cc1OC	67*	49*	48*	47*	74*	71*
COc1cc2[nH]c(=S)nc(NCCC(C)C)c2cc1OC	71*	56*	64*	59*	85	52*
NC(=O)c1ccc(NC(=O)COC(=O)CCc2ccc(S(=O)(=O)N3CCCCC3)cc2)cc1	97	95	96	97	99	99
O=C(COC(=O)/C=C/c1cccs1)Nc1ccccc1Cl	91	92	93	90	93	91
Cc1ccc2[nH]c(C(=O)NN=C3CCCCC3)c(-c3ccccc3)c2c1	97	94	97	98	93	100
Cc1csc(NC(=O)c2cc(=O)[nH]c3ccc(S(=O)(=O)N4CCOCC4)cc23)n1	89	80	84	79*	94	75*
SMILES	Rac1 mut GTP	Cdc42 wt	HRas wt GTP	Rab2 wt GTP	Rab7 wt GTP bind	Rac1 wt modul
Cc1cc(C)c2nc(NNC(=O)c3cc(=O)c4ccccc4o3)sc2c1	71*	77*	82	79*	96	80
OC(CNCCc1ccc(Cl)cc1)COc1ccc2ccccc2c1 (configuration not stated)	77*	77*	80	78*	90	81
Cc1ncc(CC(=O)n2cc(C(=O)c3cc(F)ccc3O)cn2)s1	98	97	98	97	97	99
O=C(NC1CCCC1)C1C2C=CC(C2)C1C(=O)N1CCOCC1 (configuration not stated)	98	101	98	99	103	98
COc1ccc(-c2cc(-c3ccccc3)c(C#N)c(=S)[nH]2)cc1	80	79*	82	85	95	85
Cc1ccc(S(=O)(=O)c2cc3c(=O)n4ccccc4nc3n(C)c2=N)cc1	91	82	79*	78*	93	93
O=C(NCC1CCCO1)C(c1ccccn1)N(Cc1ccccc1Cl)C(=O)CN1C(=O)c2ccccc2S1(=O)=O (configuration not stated)	97	98	98	99	104	100
Cc1ccc(/C=N/NC(=O)C2CCN(Cc3ccc(F)cc3Cl)CC2)o1	101	104	99	100	78*	102
CCOC(=O)c1cc(C(=O)OCC)c2ccccn2c1=O	88	95	79*	88	76*	87
CCCN1C(=O)/C(=C\C=C2/Sc3ccccc3N2CC)SC1=S	75*	73*	68*	74*	77*	69*
CC(=O)c1sc(NC(=O)c2ccc(C(C)(C)C)cc2)nc1C	94	96	96	93	97	97
O=C(O)c1ccc(Nc2nc(-c3cc4ccccc4oc3=O)cs2)cc1O	88	84	87	87	94	79*
CCOC(=O)C(NC(=O)Nc1ccc(O)cc1)(c1ccccc1)C(F)(F)F (configuration not stated)	100	97	102	99	98	103
Cc1nc2sccn2c1-c1nc(-c2cc3ccccc3o2)cs1	91	83	81	77*	87	79*
CCOc1cc(C2c3c(-c4ccccc4)n[nH]c3C(=O)N2c2ccc(C(=O)O)cc2)ccc1O (configuration not stated)	74*	79*	85	79*	94	59*
Cc1ccc(C)c(CSc2ncccc2C(=O)O)c1	126*[activator]	132*[activator]	113	114	114	144*[activator]
Cc1c(NS(=O)(=O)c2ccc3c(c2)n(C)c(=O)n3C)c(=O)n(-c2ccccc2)n1C	102	104	103	103	98	109
CCCc1nc(SCC(=O)N2CCC(Cc3ccccc3)CC2)c2c(=O)n(C)c(=O)n(C)c2n1	93	93	96	92	95	92
COc1ccc(-c2noc(CCC(=O)N3CCN(c4cc(C)ccc4C)CC3)n2)cc1	75*	80	82	78*	85	82
O=C(CCn1cccc1)Nc1ccc(OC(F)(F)F)cc1	97	102	99	101	107	101

Bioassay records: PubChem, NMMLSC
